Assay outcomes deposited in PubChem BioAssay by National Center for Advancing Translational Sciences (NCATS).
B2AR arrestin – recruits beta-arrestin to the human beta2-adrenergic receptor; hit rate 0.02% among 330,000; beta-arrestin recruitment to beta2AR, cell-based reporter; Potency, µM (highest dose often 46.1 µM), without a hit: top-dose activation, actives largely listed as activators; P07550;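 further: potency means the concentration at half of the fitted maximal effect; 0% = DMSO controls and full agonism = EC100 isoproterenol or metaproterenol; nearly all actives have a fitted effect of over 65% in size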
DRD3 antagonist – D3 dopamine receptor (human) antagonism; D3R cells, DiscoveRx beta-arrestin luminescence, antagonist mode; active compounds read low; hit rate 2.5% among 360,000; max response, negative = inhibition, %; P35462; in the data active means max response below about -50%; inconclusive means no clear call, values can overlap the other calls; further: on the % scale 0 is the no-effect control and ±100 the full control effect
Target sequence (P35462 whole entry, looked up): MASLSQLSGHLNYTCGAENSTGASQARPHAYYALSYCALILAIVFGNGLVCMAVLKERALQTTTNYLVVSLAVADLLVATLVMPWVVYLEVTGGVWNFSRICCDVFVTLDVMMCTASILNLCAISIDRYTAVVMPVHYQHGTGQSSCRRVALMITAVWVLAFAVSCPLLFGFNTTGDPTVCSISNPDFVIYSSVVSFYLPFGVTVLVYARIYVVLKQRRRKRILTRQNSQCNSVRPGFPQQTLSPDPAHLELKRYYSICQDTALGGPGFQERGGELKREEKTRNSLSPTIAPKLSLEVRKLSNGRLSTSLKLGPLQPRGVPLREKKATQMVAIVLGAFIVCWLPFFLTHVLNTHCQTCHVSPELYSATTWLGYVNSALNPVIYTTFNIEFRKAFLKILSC
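Cells plated overnight at 1500 cells/well, then exposed to library compounds with dopamine controls for 90 minutes at 37 degrees C. DiscoveRx reagent added for 30–60 minutes at room temperature; luminescence read, quantitative HTS format.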
DRD3 agonist – D3 dopamine receptor (human) agonism. P35462. D3R DiscoveRx beta-arrestin cells, luminescence, 90 min. max activation, %. hit rate 0.58% among 410,000. AID 652048; in the data active means max activation above about 30%; further: 0% is about no effect
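Agonist-mode cell screen: cells plated at 1500/well and incubated overnight at 37 °C, then exposed to library compounds for 90 min at 37 °C. Detection reagent was added for 30–60 min at room temperature, and luminescence was read.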
a7 integrin act – activates integrin-mediated alleviation for muscular dystrophy. Potency, µM (series often up to 38.3 µM), for the others: at the highest dose activation, usual class: activators. AID 624291. alpha7betagal myoblasts, beta-gal FDG fluorescence, 48 h. hit rate 0.064% among 350,000;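 further: potency means the concentration at half of the fitted maximal effect; 100% = response of the positive control SU9516; nearly all actives have a fitted effect of over 60% in size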
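alpha7betagal+/- myoblasts (passage 13, 250/well) treated 48 h at 37C with compounds at 1:260 dilution of DMSO stock. Lysed, then beta-galactosidase activity read as FDG fluorescence (ex 480/em 540) after 30 min, with pre-read for autofluorescence.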
mIDH1 inhibitor – human IDH1 R132H inhibition; O75874; IDH1-R132H enzyme, NADPH consumption, diaphorase/resazurin fluorescence; Potency, µM (series often up to 76.6 µM), without a hit: at the highest dose activity change, negative = inhibition, most hits filed as inhibitors; hit rate 0.093% among 390,000; further: potency means the concentration at half of the fitted maximal effect; on the % scale 0 is the no-effect control and ±100 the full control effect; nearly all actives have a fitted effect of over 65% in size
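IDH1-R132H (0.5 ug/mL) preincubated 30 min with compound, then NADPH (0.016 mM) and alpha-KG (2 mM) added; 80 min at RT, pH 7.5. Remaining NADPH coupled via diaphorase/resazurin to fluorescence (540/590 nm); concentration-response curves normalized to no-enzyme control.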
Numbers without * were called inactive; ! = a repeat was not active; [ ] = remark or other dose. In the library only some 2.9% were active in any assay of this set; here they are far more common. Unless noted, the call rests on the fitted dose curve; in most records, active means well fitted curve in the direction sought with a large enough effect; inconclusive means small, poorly fitted or top-dose-only effect, or another doubt; inactive means no such curve, though single readings can be large; an effect the other way counts as inactive or inconclusive.

Results for CC1(C)Oc2ccc3ccc(=O)oc3c2[C@@H](O)[C@@H]1O ?
B2AR arrestin: 0%; DRD3 antagonist: 0; DRD3 agonist: 87*; a7 integrin act: 15%; mIDH1 inhibitor: 9%

What do the screens show for `CCCc1ccc(C(=O)N2CCN(c3ccccc3OCC)CC2)cc1`?
B2AR arrestin: 0%; DRD3 antagonist: 30; DRD3 agonist: 15; a7 integrin act: -11%; mIDH1 inhibitor: 2%

What do the screens show for `CCc1ccccc1N(CC)C(=O)Cn1nc(Cc2ccncc2)c2ccccc2c1=O`?
DRD3 agonist: -6; mIDH1 inhibitor: -1%

What do the screens show for `Cc1csc(C)[n+]1CC(=O)c1ccccc1`?
B2AR arrestin: -1%; DRD3 antagonist: 9; DRD3 agonist: -2; a7 integrin act: -8%; mIDH1 inhibitor: 4%

How did O=S(=O)(NCC(c1cccs1)S(=O)(=O)c1ccccc1)c1ccc(F)cc1 (configuration not stated) do in these assays?
DRD3 agonist: -10; mIDH1 inhibitor: 13%

Results for COc1ccc(CN2C(=O)C(CC(C)C)Nc3ncnc(N4CCN(c5ccccn5)CC4)c32)cc1 (configuration not stated) ?
B2AR arrestin: 0%; DRD3 antagonist: -29; DRD3 agonist: -31; a7 integrin act: 20%; mIDH1 inhibitor: 0%

Results for O=C(Nc1cccc(F)c1)c1ccc2c(c1)N(Cc1ccccc1)C(=O)c1ccccc1S2(=O)=O ?
DRD3 agonist: -5; mIDH1 inhibitor: 13%

Results for c1coc(Cn2nnnc2CN2CCN(C3CCCC3)CC2)c1 ?
B2AR arrestin: 0%; DRD3 antagonist: -69*; DRD3 agonist: -3; a7 integrin act: -30%; mIDH1 inhibitor: 6%

What do the screens show for `CCOC(=O)C1CCCN(Cc2cc(Br)c(OC)cc2OC)C1` (configuration not stated)?
B2AR arrestin: 0%; DRD3 antagonist: inconclusive; DRD3 agonist: -33; a7 integrin act: 23%; mIDH1 inhibitor: 1%

Results for Cc1cccc(N2CCN(C(=O)CNC(=O)C3CCCCC3)CC2)c1C ?
B2AR arrestin: -1%; DRD3 antagonist: 0; DRD3 agonist: 5; a7 integrin act: -15%; mIDH1 inhibitor: 4%

Results for COc1ccc(-n2ncc(C(C)NS(=O)(=O)c3cccs3)c2C)cc1 (configuration not stated) ?
B2AR arrestin: 3%; DRD3 antagonist: -76*; DRD3 agonist: -2; a7 integrin act: 31%; mIDH1 inhibitor: -4%

What do the screens show for `NS(=O)(=O)c1cnccc1Nc1cccc(F)c1`?
DRD3 antagonist: -8; DRD3 agonist: -4; a7 integrin act: 4%; mIDH1 inhibitor: -2%

Results for CC(=O)OCC(=O)[C@@]1(O)CC[C@H]2[C@@H]3CCC4=CC(=O)CC[C@]4(C)[C@H]3[C@@H](O)C[C@@]21C ?
B2AR arrestin: -1%; DRD3 antagonist: -11; DRD3 agonist: 21; mIDH1 inhibitor: -8%

What do the screens show for `COC(=O)c1ccccc1NC(=O)CN1CCN(C23CC4CC(CC(C4)C2)C3)CC1`?
B2AR arrestin: -1%; DRD3 antagonist: -76*; DRD3 agonist: -39; a7 integrin act: 24%; mIDH1 inhibitor: 3%

Results for Cc1c(C2=CCN(S(=O)(=O)c3ccc(CC(C)C)cc3)CC2)c2ccccc2n1CC(=O)N1CCCC1 ?
DRD3 agonist: -23; mIDH1 inhibitor: 11%

Results for CCCCNc1c(-c2ccc(OC)c(SC3CCCCC3)c2)nc2cnccn12 ?
B2AR arrestin: 0%; DRD3 antagonist: 259; DRD3 agonist: 45*; a7 integrin act: -43%; mIDH1 inhibitor: 11%

How did Cc1cccc(C)c1-n1nnnc1C(c1ccnc2ccccc12)N1CCN(CCN(C)C)CC1 (configuration not stated) do in these assays?
DRD3 antagonist: -9; DRD3 agonist: 3

Results for CCCCc1ccc(NC(=S)NCc2cccc(OC)c2)cc1 ?
B2AR arrestin: 0%; DRD3 antagonist: 14; DRD3 agonist: -2; a7 integrin act: 18%; mIDH1 inhibitor: 0%

What do the screens show for `CC(CNC(=O)CCC(=O)N1CCOc2ccc(Cl)cc21)c1ccccc1` (configuration not stated)?
B2AR arrestin: 0%; DRD3 antagonist: -50*; DRD3 agonist: -15; a7 integrin act: 27%; mIDH1 inhibitor: 4%

What do the screens show for `O=C(COC(=O)c1cccnc1Nc1ccccc1F)NCCN1C(=O)CSC1=O`?
B2AR arrestin: 0%; DRD3 antagonist: -57*; DRD3 agonist: -2; a7 integrin act: -8%; mIDH1 inhibitor: 8%

How did CCC(C)(C)N1CC(=O)N(Cc2ccccc2)C(c2ccc(OC)cc2)C1=O (configuration not stated) do in these assays?
B2AR arrestin: 0%; DRD3 antagonist: -52*; DRD3 agonist: 1; a7 integrin act: 4%; mIDH1 inhibitor: 0%

How did CNC(=O)N(O)C1N(/N=C/c2ccc(SC)cc2)C(=S)SC1(C)C (configuration not stated) do in these assays?
B2AR arrestin: -1%; DRD3 antagonist: -9; DRD3 agonist: 3; a7 integrin act: 7%; mIDH1 inhibitor: -5%

What do the screens show for `Cc1cccc(NC(=S)NNC(=O)c2ccc3c(c2)OCO3)c1`?
B2AR arrestin: 3%; DRD3 antagonist: -59*; DRD3 agonist: -13; a7 integrin act: 20%; mIDH1 inhibitor: 1%

How did Cc1ccc(C(=O)Nc2ccon2)cc1S(=O)(=O)N1CCOCC1 do in these assays?
B2AR arrestin: 0%; DRD3 antagonist: 15; DRD3 agonist: 32*; a7 integrin act: -3%; mIDH1 inhibitor: 3%

Results for CCN1CCN(C(=O)c2cc3sccc3n2CC(=O)c2ccccc2)CC1 ?
B2AR arrestin: 0%; DRD3 antagonist: -56*; DRD3 agonist: -38; a7 integrin act: 6%; mIDH1 inhibitor: 7%

Results for CC(=O)Nc1ccc(NC(=O)CSc2nnc(-c3ccccc3)n2Cc2ccc3c(c2)OCO3)cc1 ?
B2AR arrestin: 0%; DRD3 antagonist: -103*; DRD3 agonist: -1; a7 integrin act: -32%; mIDH1 inhibitor: 8%

How did Cc1ccc(SC[C@H](Cc2ccccc2)N2CCN(CCc3ccccc3)CCC2=O)cc1 do in these assays?
B2AR arrestin: 0%; DRD3 antagonist: -58*; DRD3 agonist: -60; a7 integrin act: 14%; mIDH1 inhibitor: 5%[38.3 µM]

What do the screens show for `Cc1ccc(OCC(=O)NCC(=O)OCc2cc(=O)n3nc(C)sc3n2)cc1`?
DRD3 agonist: -15; mIDH1 inhibitor: 16%

How did CCc1cccc(CC)c1NC1=NS(=O)(=O)c2ccccc21 do in these assays?
DRD3 agonist: -5; mIDH1 inhibitor: -3%

How did Cc1ccc(-c2nn(-c3ccccc3)cc2/C=N/NS(=O)(=O)c2ccccc2)cc1 do in these assays?
B2AR arrestin: 0%; DRD3 antagonist: -54*; DRD3 agonist: -10; a7 integrin act: 12%; mIDH1 inhibitor: 0%
